Laboratory results as given in ChEMBL document CHEMBL1157539, “Thousands of chemical starting points for antimalarial lead identification” (Nature, 2010).

Tested on: HepG2
Assay: GSK_TCMDC: Percent inhibition of human HepG2 cell line. Test compounds present at 10uM.
Type: functional

**Q.** With `O=C(NC1CCCCC1)c1ccc(O)c(-c2cccc(C(F)(F)F)c2)c1` as the molecule, how does the Inhibition read?
**A.** 8%

**Q.** For `Cc1cc(C)c2c(c1)C(=NO)CCN2`, which Inhibition is on record?
**A.** 2%

**Q.** Which Inhibition does the source give for `O=C(NC1CCN(Cc2ccccc2)CC1)c1cccc(Nc2nc(-c3ccccc3)cs2)c1` here?
**A.** 70%

**Q.** With `Cc1cnc(CN(Cc2ccc(-c3ccc(CNCCc4ccc(S(C)(=O)=O)cc4)cn3)cc2)C(=O)c2ccc([N+](=O)[O-])c(C)c2)cn1.O=C(O)C(F)(F)F` as the molecule, how does the Inhibition read?
**A.** 0%

**Q.** Which Inhibition does the source give for `Cl.Clc1cccnc1N1CCN(c2ncccc2Cl)CC1` here?
**A.** 2%

**Q.** With `CN(C)C(=O)CCCn1c(CNCCCNc2cc(=O)c3ccccc3[nH]2)cc2c(Cl)cc(Cl)cc21.Cl` as the molecule, how does the Inhibition read?
**A.** 1%

**Q.** For `O=C(NCc1cccs1)[C@H](Cc1ccccc1)Nc1ccnc(NCC2CCCCC2)n1.O=C(O)C(F)(F)F`, which Inhibition is on record?
**A.** 5%

**Q.** For `O=C(NCCc1cccc(Cl)c1Cl)c1ccc(N2CCN(c3ccncc3)CC2)nc1.O=C(O)C(F)(F)F`, which Inhibition is on record?
**A.** 38%

**Q.** With `Br.CC1(C)NC(N)=NC(=N)N1OCCCOc1c(Cl)cc(Cl)cc1Cl` as the molecule, how does the Inhibition read?
**A.** 65%

**Q.** How did the Inhibition turn out when `Br.CCCc1cc(C)ccc1OCCCON1C(N)=NC(N)=NC1(C)C` was run?
**A.** 64%

**Q.** For `COc1ccc2c(=O)c(-c3ccc(OC(F)(F)F)cc3)c(C)[nH]c2c1`, which Inhibition is on record?
**A.** 0%

**Q.** For `O=C(Nc1ccc2c(ccn2C2CCCN(Cc3cc(F)cc(F)c3F)CC2)c1)c1ccco1` (centres undefined), which Inhibition is on record?
**A.** 7%

**Q.** For `COc1ccc2nccc(N3CCC(SCCNS(=O)(=O)c4ccc5c(c4)NC(=O)CS5)C3)c2n1.Cl` (centres undefined), which Inhibition is on record?
**A.** 20%

**Q.** Which Inhibition does the source give for `COc1ccc(CNCc2ccc(F)cc2)cc1-c1ccc(S(=O)(=O)NCCN2CCCC2)c(C)c1.O=C(O)C(F)(F)F` here?
**A.** 55%

**Q.** How did the Inhibition turn out when `CN(C)c1ccc(N2C(N)=NC(N)=NC23CCCC3)cc1.Cl` was run?
**A.** 1%

**Q.** With `Cc1cc(N(C)C)nc(Nc2ccc(NC(=O)C3CCCCC3)cc2)n1` as the molecule, how does the Inhibition read?
**A.** 3%

**Q.** Which Inhibition does the source give for `CC(Oc1ccc(NC(=O)c2cccs2)cc1)C(=O)c1ccc(Cl)cc1` (centres undefined) here?
**A.** 0%

**Q.** How did the Inhibition turn out when `COc1ccc(NC(=O)/C=C/c2ccccc2Cl)cc1OCCN1CCC(NCc2cccnc2)CC1` was run?
**A.** 12%

**Q.** For `CCOC(=O)c1ccc(NC(=O)c2ccccc2C(=O)O)cc1`, which Inhibition is on record?
**A.** 2%

**Q.** With `O=C(c1cc2nc3c(c(C(F)(F)F)n2n1)CCc1ccccc1-3)N1CCN2CCCC2C1` (centres undefined) as the molecule, how does the Inhibition read?
**A.** 0%

**Q.** For `Cc1noc(C)c1-c1ccc2c(Nc3ccccc3C(C)(C)C)c(C(=O)NCc3ccc(C(F)(F)F)cc3)cnc2c1.Cl`, which Inhibition is on record?
**A.** 30%

**Q.** `COc1ccc(Nc2nccc(NCC(O)c3ccc(C(F)(F)F)cc3)n2)cc1` (centres undefined) was tested. Which Inhibition did it give?
**A.** 6%

**Q.** `Cl.N#Cc1ccc2c(c1)CCN(CCC1CCC(NC(=O)/C=C/c3c[nH]c4c(Br)cccc34)CC1)CC2` (centres undefined) was tested. Which Inhibition did it give?
**A.** 32%

**Q.** Which Inhibition does the source give for `COc1ccc(CN2CCCC(OC(c3ccc(F)cc3)c3ccc(F)cc3)C2)c(O)c1` (centres undefined) here?
**A.** 16%

**Q.** How did the Inhibition turn out when `Oc1cc2c(cc1CN1CCN(Cc3ccccc3F)CC1)CCC2` was run?
**A.** 2%

**Q.** For `O=C(NC1CC1)c1cnc(N2CCC(c3ccccc3)CC2)c(Cl)c1.O=C(O)C(F)(F)F`, which Inhibition is on record?
**A.** 6%

**Q.** Which Inhibition does the source give for `Nc1ncc(-c2ccsc2)cc1-c1nc2ccccc2[nH]1` here?
**A.** 33%

**Q.** With `C=C(C)CSc1nc2c(c(=O)n1Cc1ccco1)C1(CCCCC1)Cc1ccccc1-2` as the molecule, how does the Inhibition read?
**A.** 2%

**Q.** With `Cl.N#Cc1ccc2c(c1)CCN(CCC1CCC(NC(=O)/C=C/c3ccc(Cl)c(Cl)c3)CC1)CC2` (centres undefined) as the molecule, how does the Inhibition read?
**A.** 31%

**Q.** How did the Inhibition turn out when `Cl.O=C1COc2cc(Cl)c(CNC3CCN(CCc4ccnc5c(F)cc(F)cc45)CC3)nc2N1` was run?
**A.** 96%

**Q.** How did the Inhibition turn out when `CCCCCCc1cnc2nc(N)nc(N)c2c1C` was run?
**A.** 67%

**Q.** For `O=C(O)c1cccnc1Sc1ccc(Cl)cc1`, which Inhibition is on record?
**A.** 5%

**Q.** `Cc1nc(C)n(CC(=O)Nc2cccc(-c3cccc(-c4nc5cc(C(F)(F)F)ccc5[nH]4)c3)c2)n1` was tested. Which Inhibition did it give?
**A.** 62%

**Q.** With `COc1ccc2nccc([C@@H](O)CN3CCC(NCc4cc5cc(OC(F)(F)F)ccc5[nH]4)CC3)c2c1.O=C(O)C(=O)O` as the molecule, how does the Inhibition read?
**A.** 49%

**Q.** With `CCCCCCCC1CC(CC(=O)Nc2ccnc3ccc(OC)cc23)CN1C(=O)OC(C)(C)C` (centres undefined) as the molecule, how does the Inhibition read?
**A.** 1%

**Q.** With `Cc1ccc(-c2cc(C(=O)Nc3ccc(S(=O)(=O)N4CCCCC4)cc3)[nH]n2)c(O)c1` as the molecule, how does the Inhibition read?
**A.** 6%

**Q.** For `Cl.N=C(N)NN=Cc1ccc2ccc3ccccc3c2c1`, which Inhibition is on record?
**A.** 34%

**Q.** With `Cc1c(CCc2cccc(F)c2F)[nH]c2ccccc2c1=O` as the molecule, how does the Inhibition read?
**A.** 41%

**Q.** `COc1cccc2cc(C(=O)N[C@@H](CC(C)C)C(=O)N[C@H](/C=N/NC(=O)Cc3cccnc3)CCc3ccccc3)oc12` was tested. Which Inhibition did it give?
**A.** 6%
